Source: PubChem BioAssay (The Scripps Research Institute Molecular Screening Center)
In the library only some 3.5% were active in any assay of this set; here they are far more common.
TEAD-YAP block: TEAD-YAP interaction inhibition, primary screen, TEAD-YAP interaction inhibitor project, luminescence, HEK-TIYL cells; TEAD-Gal4/YAP UAS-luciferase luminescence; inhibition, % at 9.12 µM; 640,000 tested, 1.4% active; AID 1259422, 2018; in the data active = inhibition above about 32%;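 also: 0% = median of test compound wells and 100% = reference inhibitor wells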
GPR151 activ: activators of human GPR151, primary screen, cell-based, PathHunter beta-arrestin, luminescence; G-protein coupled receptor 151 (Homo sapiens), Q8TDV0; PathHunter beta-arrestin GPR151 cells; 650,000 tested, 1% active; AID 1508602, 2020; activation, % at 11.2 µM; in the data active = activation above about 4.9%;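 also: 0% = median of compound wells and 100% = cells with positive control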
MITF primary: MITF inhibitors, primary screen, biochemical, AlphaScreen, human; AlphaScreen MITF homodimerization, bead proximity signal; inhibition, % at 2.6 µM; 650,000 tested, 0.91% active; in the data active = inhibition above about 50%;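 also: 0% = vehicle wells with protein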
Target sequence (O75030 whole entry, looked up): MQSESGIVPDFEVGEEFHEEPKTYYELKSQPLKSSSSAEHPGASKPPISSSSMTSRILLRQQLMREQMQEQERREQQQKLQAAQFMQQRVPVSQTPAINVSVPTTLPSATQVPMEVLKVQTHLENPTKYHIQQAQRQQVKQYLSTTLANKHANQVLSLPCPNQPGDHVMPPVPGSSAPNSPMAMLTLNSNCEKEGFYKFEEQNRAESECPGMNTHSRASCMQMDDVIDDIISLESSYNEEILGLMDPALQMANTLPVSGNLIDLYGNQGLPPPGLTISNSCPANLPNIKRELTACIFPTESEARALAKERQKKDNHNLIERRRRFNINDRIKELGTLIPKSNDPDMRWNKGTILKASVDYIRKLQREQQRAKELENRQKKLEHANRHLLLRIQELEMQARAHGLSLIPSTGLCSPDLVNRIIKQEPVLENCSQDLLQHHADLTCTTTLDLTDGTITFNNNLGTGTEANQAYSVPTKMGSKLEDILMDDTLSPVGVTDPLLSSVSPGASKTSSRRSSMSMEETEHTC
FBW7 act: FBW7 E3 ligase activators, primary screen, biochemical, AlphaScreen, human; AID 1259310, 2017; AlphaScreen FBW7–phospho-cyclin E peptide binding, activator screen; normalized activity (activation), % at 26.1 µM; 650,000 tested, 0.13% active; in the data active = normalized activity above about 1.9%;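 also: purified mutant Fbw7 with reduced substrate affinity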
GPR151 conf act: GPR151 activators, triplicate retest, confirmation, cell-based, PathHunter beta-arrestin, luminescence; shares compounds with GPR151 activ; GPR151 PathHunter beta-arrestin cells, 90 min; % of EA-reagent control over plate median; activation, % at 11.2 µM; 6,700 tested, under 10 active;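 active = mean percent activation across replicates above the confirmation screen cutoff of 4.91%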
GPR119 counter: GPR119 activators in beta-arrestin cells, counter-screen for GPR151 activator project, cell-based, PathHunter beta-arrestin, luminescence, triplicate | shares compounds with GPR151 activ | 90 min; 0 = compound-well median, 100 = enzyme-acceptor control | activation, % at 11.2 µM | 6,700 tested, 0.3% active;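 active = mean percent activation in the counterscreen above 29.09%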;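 also: counterscreen on off-target GPR119 to flag nonselective hits from the GPR151 activator screen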
The depositor's hits bear a star; · = not tested or not shown.

SMILES | TEAD-YAP block | GPR151 activ | MITF primary | FBW7 act | GPR151 conf act | GPR119 counter
Cc1ccc(/C=N/NC(=O)C23CC4CC(CC(C4)C2)C3)o1 | -33 | 2 | -5 | 0 | · | ·
Cc1[nH]c2ccccc2c1C(=O)C(=S)N1CCOCC1 | 0 | -1 | 9 | 0 | · | ·
O=C(NCSc1ncccn1)c1ccccc1 | -4 | 7.6* | -10 | 0 | -1 | -15
Cc1ccc(OCC(=O)NC23CC4CC(CC(C4)C2)C3)cc1C | -43 | 5.1* | 5 | 0 | 0 | -10
COc1cc(OC)cc(C(=O)N2CCN(Cc3cccc(Oc4ccccc4)c3)CC2)c1 | -3 | 2 | 37 | 0 | · | ·
c1ccc(-c2cc(N3CCCCC3)nc(-c3ccncc3)n2)nc1 | 11 | 9.4* | 3 | 0 | -1 | -6
CCC1CN(Cc2ccc(OC)c(O)c2)Cc2cc(OC)ccc2O1 (stereo not drawn) | -4 | -1 | -1 | 0 | · | ·
COc1ccc2c(c1)N(C)/C(=C1/SC(N(c3ccccc3)c3ccccc3)=NC1=O)S2 | -12 | 0 | 10 | 0 | · | ·
c1ccc2sc(N3CCN(c4nc5cc6c(cc5s4)OCCO6)CC3)nc2c1 | 1 | 0 | 8 | 0 | · | ·
CCC(C)C(=O)Nc1nc2c(s1)C(=O)CC(C(=O)N(C)Cc1nonc1C)C2 (stereo not drawn) | -17 | 5.7* | -5 | 0 | 0 | 2
Cc1cccc(NC(=O)C(=O)NCCO)c1C | 4 | -1 | 8 | 0 | · | ·
Cn1c(SCC(=O)NCc2cccs2)nnc1-c1cccs1 | 10 | -1 | 8 | 0 | · | ·
Cc1ccc(N2CC(C(=O)Nc3ccccc3C(=O)NC(C)C)CC2=O)cc1 (stereo not drawn) | -4 | 6.3* | -14 | 0 | 0 | 22
CCCCN1C(=O)C2C(C(=O)Nc3cc(Cl)cc(Cl)c3)C3C=CC2(O3)C1C(=O)NC1CCCCC1 (stereo not drawn) | 11 | 1 | -4 | 0 | · | ·
Cc1nn(-c2ccccc2)c(Cl)c1C(=O)Nc1nnc(COc2ccccc2)s1 | 11 | 5.5* | 0 | 0 | 2 | 8
Cc1cc(C(F)(F)F)c(C#N)c(SC2CC(=O)N(c3ccccc3)C2=O)n1 (stereo not drawn) | 0 | 9.3* | 12 | 1 | 1 | 0
c1nnn(CC2CCOCO2)n1 (stereo not drawn) | 7 | 15* | 12 | 0 | 0 | -5
Cn1nnc2c(N3CCC4(CC3)OCCO4)nc(Cc3ccc(Cl)cc3Cl)nc21 | 8 | 6.8* | 2 | 0 | 0 | 3
COc1ccc(NC(=O)c2sc3nc4cc(C)ccc4cc3c2N)cc1OC | 1 | 0 | 11 | 0 | · | ·
Cn1c(=O)c(=O)n(C)c2cc(S(=O)(=O)N3CCN(C(=O)c4ccco4)CC3)ccc21 | 1 | 15* | 6 | 0 | 1 | -2
O=C(NNC1CC(c2ccccc2)=NN1C(=O)c1ccccc1)c1ccccc1 (stereo not drawn) | 3 | 6.5* | -3 | 0 | 0 | 3
CCNS(=O)(=O)c1ccc(NC(=O)c2ccccc2OCC)cc1 | 7 | 0 | 19 | 1 | · | ·
COc1cc(/C=C2\SC(=Nc3ccc(F)cc3)NC2=O)c([N+](=O)[O-])cc1OC | 6 | 1 | -8 | -1 | · | ·
COC(=O)c1cccc(NC(=O)/C(=C\c2ccco2)NC(=O)c2ccco2)c1 | 7 | 5.5* | 13 | 0 | 0 | -6
CCOC(=O)c1sc(NC(=O)CSc2ncnc3sc(C)c(C)c23)c(C(=O)OCC)c1C | 9 | 6.4* | 10 | 0 | 1 | 8
SMILES | TEAD-YAP block | GPR151 activ | MITF primary | FBW7 act | GPR151 conf act | GPR119 counter
CCOc1ccc(S(=O)(=O)Nc2ccccc2Br)c2cccnc12 | -6 | 1 | 7 | 0 | · | ·
CCCOc1ccc(/C(O)=C2/C(=O)C(=O)N(CCCN(C)C)C2c2ccc(F)cc2)c(C)c1 (stereo not drawn) | 2 | 5.3* | -4 | 0 | -1 | 0
COc1ccc(-c2nc(NC3CCN(Cc4ccccc4)CC3)c3ncn(C(C)C)c3n2)cn1 | 19 | -1 | 0 | 0 | · | ·
O=C(Nn1c(-c2ccc(F)cc2)nc2ccccc2c1=O)c1cncc(Br)c1 | 0 | 5.5* | 21 | 1 | 0 | 12
Cc1cccc(N2CCN(C(=O)CCN3C(=O)c4ccccc4C3=O)CC2C)c1 (stereo not drawn) | 3 | 1 | -4 | 0 | · | ·
CC(C)(C)c1ccc(N2C(=O)/C(=C/c3ccc(-c4ccc(Cl)c(Cl)c4)o3)C=C2c2ccccc2)cc1 | -39 | 1 | 11 | 1 | · | ·
O=[N+]([O-])c1ccccc1-c1cnn(-c2ccc(F)cc2F)c1 | -37 | 5.9* | 15 | 1 | -2 | -19
